Results: PubChem BioAssay
Activity calls are given as the source filed them.

Key:
[1] = small molecules captured by biotinylated probe aFSTL3 – biochemical, small-molecule microarray, fluorescence 635/667, stem cell growth factor project, primary screen (AID 1064); details: higher = more signal;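 note: measures binding of the biotinylated anti-FSTL3 antibody to printed compounds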
[2] = binders from COS7 lysate, DM2A8 probe, primary screen, torsin A project, cell lysate, small-molecule microarray, fluorescence 635/667 (AID 1065); details: higher = more signal, COS7 lysate expressing mutant human TOR1A
[3] = small molecules captured by biotinylated probe aFGF2 – biochemical, small-molecule microarray, fluorescence 635/667, stem cell growth factor project, primary screen (AID 1067); details: higher = more signal;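 note: measures binding of biotinylated aFGF2 protein to printed compounds on slides; z-score merges feature fluorescence and signal-to-noise across triplicate slides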
[4] = small molecules captured by biotinylated probe aFGF10 – biochemical, small-molecule microarray, fluorescence 635/667, stem cell growth factor project, primary screen (AID 1071); details: higher = more signal;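 note: score merges 667 nm spot intensity and signal to noise from triplicate slides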
[5] = target: Neurogenic locus notch homolog protein 2 (Homo sapiens) (UniProt Q04721); assay: small molecules binding Notch2 protein – biochemical, small-molecule microarray, 635 nm fluorescence, stem cell growth factors, primary screen (AID 1073); details: higher = more signal
[6] = target: Pro-neuregulin-1, membrane-bound isoform (Homo sapiens) (UniProt Q02297); assay: small molecules binding neuregulin-1 protein – biochemical, small-molecule microarray, fluorescence 635/667, psychiatric disease protein project, primary screen (AID 1075); details: NRG1 binding, 635 nm fluorescence, higher = more signal;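 note: score combines 667 nm spot fluorescence with signal to noise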
Chain of Pro-neuregulin-1, membrane-bound isoform (Homo sapiens) (Q02297 whole entry, looked up, the tested form may be a part, canonical isoform): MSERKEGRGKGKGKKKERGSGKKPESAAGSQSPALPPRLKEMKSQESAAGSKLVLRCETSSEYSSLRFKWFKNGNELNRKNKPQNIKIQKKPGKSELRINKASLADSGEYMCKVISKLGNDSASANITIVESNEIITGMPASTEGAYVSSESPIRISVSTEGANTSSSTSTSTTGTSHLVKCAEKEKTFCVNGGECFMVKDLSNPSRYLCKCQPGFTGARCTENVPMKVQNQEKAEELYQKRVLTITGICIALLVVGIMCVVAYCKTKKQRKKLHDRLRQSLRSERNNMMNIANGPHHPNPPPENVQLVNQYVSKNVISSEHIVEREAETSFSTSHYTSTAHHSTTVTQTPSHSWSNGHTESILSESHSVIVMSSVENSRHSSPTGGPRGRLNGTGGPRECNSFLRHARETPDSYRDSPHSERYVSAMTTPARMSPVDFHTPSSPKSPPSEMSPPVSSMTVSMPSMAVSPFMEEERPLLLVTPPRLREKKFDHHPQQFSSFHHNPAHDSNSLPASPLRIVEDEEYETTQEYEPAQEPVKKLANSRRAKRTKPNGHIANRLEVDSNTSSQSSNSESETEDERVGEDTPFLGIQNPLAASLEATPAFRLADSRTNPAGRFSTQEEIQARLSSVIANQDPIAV

[7] = system: Neuregulin-1 EGF-like domain; assay: small molecules binding NRG1 EGF domain – biochemical, small-molecule microarray, 635 nm fluorescence, primary screen (AID 1081); details: higher = more signal;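 note: binding of the protein to compounds printed on small-molecule microarray slides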
[8] = FRG1 expression reporter modulators in myotubes – cell-based, C2C12 myotubes, firefly/Renilla luciferase, luminescence, FRG1 inhibition for FSHD, primary screen (AID 1084); details: FRG1 promoter luciferase, higher = more signal, called active from +8 up or from −8 down
[9] = small molecules captured by biotinylated probe aFST – biochemical, small-molecule microarray, fluorescence 635/667, stem cell growth factor project, primary screen (AID 1086); details: higher = more signal;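 note: score merges 667 nm fluorescence with signal-to-noise of each printed compound spot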
[10] = binders of probe aHhip on microarray, primary screen, stem cell growth factor project, biochemical, small-molecule microarray, fluorescence 635/667 (AID 1087); details: higher = more signal;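 note: score merges spot fluorescence at 667nm with spot signal to noise ratio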
[11] = system: PRMT1 (protein arginine N-methyltransferase 1); assay: small molecules binding arginine methyltransferase PRMT1 – biochemical, small-molecule microarray, 635 nm fluorescence, primary screen (AID 1088); details: higher = more signal;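 note: binding of Prmt1 protein to compounds spotted on small-molecule microarray slides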
[12] = growth effects on S. cerevisiae YJM789 – YJM789 clinical isolate, OD600, 24 h, basal, primary screen (AID 1089); details: higher = more signal, called active from +8 up or from −8 down;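 note: growth of clinical yeast isolate S. cerevisiae YJM 789 seeded 1000 cells per well; test concentration not given here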
[13] = S. pombe growth modifiers, basal conditions – strain 972, OD600, 24 h, no modulator, primary screen (AID 1090);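 note: basal condition with compound alone and no growth modifier present; test concentration not given here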; details: S. pombe 972 growth, higher = more signal, called active from +8 up or from −8 down
[14] = budding yeast growth modifiers under rapamycin – strain BY4716, OD600, 96 h, primary screen (AID 1091); note: test concentration not given here; details: S. cerevisiae BY4716 + rapamycin, higher = more signal, called active from +8 up or from −8 down
[15] = target: Torsin-1A-interacting protein 2 (Homo sapiens) (UniProt Q8NFQ8); assay: small molecules binding lysate-expressed LULL1 – cell lysate, human LULL1 lysate, 635/667 nm fluorescence, primary screen (AID 1092); details: small-molecule microarray, hLULL1 lysate binding, 635 nm fluorescence; higher = more signal;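 note: probe is lysate of COS7 cells overexpressing human LULL1; score merges per-feature 667 nm fluorescence with signal-to-noise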
Chain of Torsin-1A-interacting protein 2 (Homo sapiens) (Q8NFQ8 whole entry, looked up): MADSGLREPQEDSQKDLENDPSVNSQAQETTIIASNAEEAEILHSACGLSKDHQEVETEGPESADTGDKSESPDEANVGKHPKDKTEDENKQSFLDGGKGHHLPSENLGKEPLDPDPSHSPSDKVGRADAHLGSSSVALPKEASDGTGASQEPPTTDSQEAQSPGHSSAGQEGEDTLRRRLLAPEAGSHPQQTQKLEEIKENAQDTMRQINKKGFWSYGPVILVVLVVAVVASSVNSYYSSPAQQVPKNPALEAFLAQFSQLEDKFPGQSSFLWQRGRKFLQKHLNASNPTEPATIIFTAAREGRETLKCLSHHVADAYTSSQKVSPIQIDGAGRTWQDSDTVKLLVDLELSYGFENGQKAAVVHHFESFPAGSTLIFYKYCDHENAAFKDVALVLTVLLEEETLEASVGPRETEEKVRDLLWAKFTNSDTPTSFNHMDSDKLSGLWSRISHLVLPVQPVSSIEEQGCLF

[16] = optical density change of DRC41 E. coli – strain DRC41, OD650, 24 h, E. coli filamentation project, primary screen (AID 1093);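 note: MC1000 strain lacking acrAB efflux and sulA so SOS filamentation is blocked; test concentration not given here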; details: E. coli DRC41 growth, higher = more signal, called active from +8 up or from −8 down
[17] = probe aLefty2 binding to arrayed compounds – biochemical, biotinylated probe, 635/667 nm fluorescence, primary screen (AID 1094); details: small-molecule microarray, higher = more signal;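 note: score merges spot fluorescence near 667 nm with spot signal-to-noise ratio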
[18] = system: Noggin (protein binding on small-molecule microarray); assay: small molecules binding Noggin protein – biochemical, 635/667 nm fluorescence, primary screen (AID 1095); details: 635 nm fluorescence, higher = more signal;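 note: score merges 667 nm feature fluorescence with signal to noise over triplicate slides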
[19] = target: Neurogenic locus notch homolog protein 3 (Homo sapiens) (UniProt Q9UM47); assay: small molecules binding NOTCH3 protein – biochemical, 635/667 nm fluorescence, primary screen (AID 1096); details: small-molecule microarray, 635 nm fluorescence, higher = more signal
Chain of Neurogenic locus notch homolog protein 3 (Homo sapiens) (Q9UM47 whole entry, looked up): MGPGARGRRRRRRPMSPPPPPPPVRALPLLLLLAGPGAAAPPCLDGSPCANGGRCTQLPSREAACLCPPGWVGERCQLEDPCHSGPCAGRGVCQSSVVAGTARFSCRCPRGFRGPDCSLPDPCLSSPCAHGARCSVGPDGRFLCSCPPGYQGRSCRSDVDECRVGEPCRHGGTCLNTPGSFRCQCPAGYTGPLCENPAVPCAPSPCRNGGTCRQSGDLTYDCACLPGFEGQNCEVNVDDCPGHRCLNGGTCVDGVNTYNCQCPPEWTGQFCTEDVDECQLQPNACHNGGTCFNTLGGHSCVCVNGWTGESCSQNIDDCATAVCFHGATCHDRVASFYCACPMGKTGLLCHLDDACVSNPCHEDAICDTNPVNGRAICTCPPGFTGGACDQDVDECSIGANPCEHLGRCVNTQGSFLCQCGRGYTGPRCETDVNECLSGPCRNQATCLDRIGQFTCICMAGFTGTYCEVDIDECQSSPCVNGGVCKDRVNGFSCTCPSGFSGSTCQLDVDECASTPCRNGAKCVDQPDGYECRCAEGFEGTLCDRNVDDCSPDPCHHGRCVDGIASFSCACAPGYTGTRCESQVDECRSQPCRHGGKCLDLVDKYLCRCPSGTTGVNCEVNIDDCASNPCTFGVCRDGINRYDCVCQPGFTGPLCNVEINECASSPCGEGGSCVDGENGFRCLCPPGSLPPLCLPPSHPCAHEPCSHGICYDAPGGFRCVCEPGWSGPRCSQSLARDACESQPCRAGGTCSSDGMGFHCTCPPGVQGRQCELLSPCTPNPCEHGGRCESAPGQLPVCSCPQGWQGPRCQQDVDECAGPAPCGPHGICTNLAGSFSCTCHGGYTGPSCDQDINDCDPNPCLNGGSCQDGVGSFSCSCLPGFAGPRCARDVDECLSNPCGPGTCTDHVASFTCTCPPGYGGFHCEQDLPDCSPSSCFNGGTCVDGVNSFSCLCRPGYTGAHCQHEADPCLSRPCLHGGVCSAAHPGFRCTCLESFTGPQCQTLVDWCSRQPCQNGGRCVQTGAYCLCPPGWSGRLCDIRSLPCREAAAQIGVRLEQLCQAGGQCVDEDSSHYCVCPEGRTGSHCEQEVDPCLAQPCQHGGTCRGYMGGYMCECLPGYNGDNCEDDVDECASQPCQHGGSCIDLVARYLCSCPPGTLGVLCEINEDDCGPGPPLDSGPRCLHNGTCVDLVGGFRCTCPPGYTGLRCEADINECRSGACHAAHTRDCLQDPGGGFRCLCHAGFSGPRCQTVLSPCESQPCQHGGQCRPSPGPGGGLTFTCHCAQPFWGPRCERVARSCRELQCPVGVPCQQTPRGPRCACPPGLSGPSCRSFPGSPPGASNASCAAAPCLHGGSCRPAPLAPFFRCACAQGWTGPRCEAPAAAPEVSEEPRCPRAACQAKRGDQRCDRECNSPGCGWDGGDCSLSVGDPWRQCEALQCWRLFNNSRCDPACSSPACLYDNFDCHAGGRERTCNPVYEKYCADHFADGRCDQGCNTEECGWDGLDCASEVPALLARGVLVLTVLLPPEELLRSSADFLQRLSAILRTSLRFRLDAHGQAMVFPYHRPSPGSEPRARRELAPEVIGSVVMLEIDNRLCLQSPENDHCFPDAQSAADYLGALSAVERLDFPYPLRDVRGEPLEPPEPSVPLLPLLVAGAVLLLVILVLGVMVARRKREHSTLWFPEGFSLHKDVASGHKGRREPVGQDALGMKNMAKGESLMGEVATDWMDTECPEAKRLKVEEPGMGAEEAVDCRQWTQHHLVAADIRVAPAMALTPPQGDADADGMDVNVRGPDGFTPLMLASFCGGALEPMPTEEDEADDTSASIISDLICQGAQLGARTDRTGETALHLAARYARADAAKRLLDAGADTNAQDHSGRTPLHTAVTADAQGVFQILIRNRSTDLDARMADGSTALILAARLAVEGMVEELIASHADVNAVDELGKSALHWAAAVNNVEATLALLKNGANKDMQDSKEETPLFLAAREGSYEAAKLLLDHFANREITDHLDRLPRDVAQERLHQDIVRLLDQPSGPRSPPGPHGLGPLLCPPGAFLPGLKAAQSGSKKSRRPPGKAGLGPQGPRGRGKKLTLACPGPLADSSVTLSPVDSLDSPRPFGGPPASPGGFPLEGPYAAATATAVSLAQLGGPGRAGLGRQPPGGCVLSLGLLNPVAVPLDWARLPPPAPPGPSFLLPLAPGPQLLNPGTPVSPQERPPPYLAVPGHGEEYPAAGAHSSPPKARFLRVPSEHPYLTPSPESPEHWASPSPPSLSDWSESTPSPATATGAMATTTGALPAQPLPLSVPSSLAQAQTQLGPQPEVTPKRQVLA

[20] = probe aEGFR binding to arrayed compounds – biochemical, biotinylated probe, 635/667 nm fluorescence, primary screen (AID 1097); details: small-molecule microarray, higher = more signal;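 note: probe is a biotinylated anti-EGFR antibody binding compounds printed on slides; score combines fluorescence near 667 nm and signal to noise of each spot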

Compound | composite z-score [1] | composite z-score [2] | composite z-score [3] | composite z-score [4] | composite z-score [5] | composite z-score [6] | composite z-score [7] | z-score [8] | composite z-score [9] | composite z-score [10] | composite z-score [11] | z-score [12] | z-score [13] | z-score [14] | composite z-score [15] | z-score [16] | composite z-score [17] | composite z-score [18] | composite z-score [19] | composite z-score [20]
C[N+](C)(C)CCCCNC(=O)[C@H]1C[C@H]2C(=O)N3CCC[C@H]3C(=O)N2[C@H]1c1ccc(O)cc1 | -0.32 | 0.799 | -0.12 | 1.15 | 0.534 | -0.0852 | 1.34 | 1.42 (inactive) | 0.446 | 0.176 | 1.54 | 0.0531 (inactive) | 0.0211 (inactive) | -1.41 (inactive) | 2.14 | -0.0773 (inactive) | -0.101 | 1.85 | 1.04 | 0.124
CC(C)C(CO)N1C(=O)[C@@H]2[C@H]3C(=O)OCC=C[C@H]3OC23C=CCN(c2ccc4ccccc4c2)C(=O)[C@@H]13 (stereo not given in full) | 0.316 | -0.377 | -0.169 | -0.134 | -1.13 | 0.187 | -0.111 | 0.125 (inactive) | -0.527 | 0.0373 | -0.382 | 0.523 (inactive) | -0.494 (inactive) | 1.17 (inactive) | 0.607 | 0.0732 (inactive) | -0.192 | -1.21 | -0.319 | -0.127
Cc1cccc(/C=C/C=O)c1 | -0.305 | -0.582 | -0.0996 | 0.0071 | -0.663 | 0.27 | 0.928 | 0.641 (inactive) | 0.211 | -0.056 | 0.425 | 0.897 (inactive) | -4.56 (inactive) | -0.104 (inactive) | 1.54 | -0.0384 (inactive) | -0.186 | 0.0535 | -0.136 | -0.246
Cc1ccc(S[C@]2(C(=O)NCCCN(C)C)CC(=O)N(Cc3ccccc3)[C@@H]2c2ccc(CO)cc2)cc1 | 1.15 | -0.533 | -0.145 | -0.193 | -1.24 | -0.234 | -1.11 | -1.76 (inactive) | -0.101 | -0.409 | 1.25 | -0.933 (inactive) | -1.18 (inactive) | -1.03 (inactive) | 2.01 | -0.0465 (inactive) | 0.555 | -0.511 | -0.631 | -0.152
O=C1C2C=CC(C(O)CCc3ccccc3)N(Nc3ccccc3)C2C(=O)N1c1ccccc1 (stereo not given) | 0.572 | 1.83 | 0.288 | 0.83 | 1.61 | 2.09 | 1.22 | 0.0878 (inactive) | 1.15 | -0.0645 | 1.49 | 0.655 (inactive) | 0.226 (inactive) | 1.43 (inactive) | 3.4 | -1.88 (inactive) | 0.231 | 0.0749 | 1.02 | 0.0864
COc1ccc(C#Cc2ccc3c(c2)[C@]2(C(=O)N3)[C@H](c3ccc(OCCO)cc3)N3[C@H](c4ccccc4)[C@H](c4ccccc4)OC(=O)[C@H]3[C@@H]2C(=O)Nc2nc3ccccc3s2)cc1 | 0.244 | 0.664 | -0.0167 | 0.71 | 1.07 | 2.24 | 1.13 | 3.55 (inactive) | 0.667 | -0.181 | 1.54 | 2 (inactive) | 0.831 (inactive) | 1.44 (inactive) | 3.02 | 2.4 (inactive) | 0.135 | 0.57 | 1.12 | 0.238
